For 99 compounds, inhibition results are on record in PubChem BioAssay AID2599 (Sanford-Burnham Center for Chemical Genomics, 2010).

SMILES strings stand for the structures. Screen size: about 330,000 compounds; about 5,800 (1.8%) were called active. For the sample, actives were picked, then their nearest neighbours and some compounds at random. Values without a mark were called inactive.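 How the source made its calls: active means inhibition above about 50% at the single tested dose (limit read from the data); inactive means the rest.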

The experiment deals with Sentrin-specific protease 6 (Homo sapiens) (UniProt Q9GZR1). Nature of the experiment: inhibition of human SENP6 catalytic domain – biochemical, luminescence, uHTS, primary screen (AID 2599).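 Further: plate controls were DMSO wells with enzyme for no effect and DMSO wells lacking enzyme for full effect.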 The settings on record: Recombinant SENP6 catalytic domain, aminoluciferin luminescence; at 10 µM; stronger effect = higher value.
Sentrin-specific protease 6 (Homo sapiens), sequence (Q9GZR1 628-1112 limits assumed): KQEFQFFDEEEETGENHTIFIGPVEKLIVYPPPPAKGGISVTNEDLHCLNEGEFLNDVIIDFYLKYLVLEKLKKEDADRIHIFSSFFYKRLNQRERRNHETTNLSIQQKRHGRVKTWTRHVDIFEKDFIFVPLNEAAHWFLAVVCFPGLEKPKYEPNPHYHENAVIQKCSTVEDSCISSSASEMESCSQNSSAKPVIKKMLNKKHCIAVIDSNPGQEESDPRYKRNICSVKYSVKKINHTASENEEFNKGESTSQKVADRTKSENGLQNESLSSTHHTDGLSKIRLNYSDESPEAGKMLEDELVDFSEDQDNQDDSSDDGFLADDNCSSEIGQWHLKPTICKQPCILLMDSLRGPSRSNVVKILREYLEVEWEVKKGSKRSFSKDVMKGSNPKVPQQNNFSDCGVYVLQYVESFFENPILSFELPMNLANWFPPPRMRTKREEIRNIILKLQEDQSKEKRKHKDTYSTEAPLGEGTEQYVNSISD
For orientation: inhibition means the drop in the measured response relative to a control, in per cent. `CCOc1ccc(N/C=C/C(=O)c2ccccc2)cc1`: the inhibition was 94.4% (active).
Then `Cc1c(Cl)c([N+](=O)[O-])nn1CC(=O)NCCCN1CCOCC1`, with -13.8%.
The result for `Cc1ccccc1C(=O)N1CCN(c2ccc(NC(=O)c3cccs3)cc2)CC1` reads -5.79%; that for `O=C(NCCS(=O)(=O)N1CCN(c2ccccc2)CC1)c1ccco1`, 6.25%; that for `N#C/C(=C(/O)Cc1cccc2ccccc12)c1nc2ccccc2s1`, 1.83%.
For the compound `CCc1ccc(NC(=O)C(=O)NNC(=O)c2cccs2)cc1`, the inhibition is 85.8% (active).
Then `Clc1ccc(-n2nnnc2-c2cnc(-c3ccccn3)nc2-c2cccs2)cc1`, with 1.6%.
Consider `COc1ccc2nc(Nc3nc4cc5c(cc4s3)OCCO5)sc2c1`, for which the inhibition was 70.8% (active).
The result for `COc1ccc(C(=O)Nc2cc(C)c(NC(=O)c3ccccc3OC)cn2)cc1` reads 37.3%; that for `CN(C(=O)c1cc2c(=O)n3ccccc3nc2s1)C1CCCCC1`, -20.3%.
Then `O=C(NCCS(=O)(=O)NCc1ccc(Cl)cc1)c1ccccc1`, with -0.893%; and `C/C(=N\NC(=O)c1ccoc1C)c1ccccc1O`, with 56.4% (active).
As for `O=C(c1ccc(OC2CCN(C/C=C/c3ccc(F)cc3)CC2)cc1)N1CCCCC1`, the inhibition is 0.618%.
As to `CCC(=O)Nc1nnc(S(=O)(=O)N2CCCc3ccccc32)s1`, the inhibition is -3.06%.
Take `Cc1cc(NC(=O)c2ccc(F)cc2)ccc1NC(=O)c1ccco1`: the inhibition was 43.7%.
Then `O=C(NNS(=O)(=O)c1ccc(F)cc1)C1CCCCC1`, with -3.19%; and `O=C(OCc1ccc(Br)cc1)c1cccc(-c2nnc(-c3ccccc3)o2)c1`, with -4%.
With `COc1ccccc1OCC(=O)O/N=C(\N)c1ccccn1`, the inhibition was 13.8%.
Then `COc1ccccc1N1CCN(C(=O)CCS(=O)(=O)c2ccc3c(c2)NC(=O)C(C)S3)CC1` (centres undefined), with 4.9%.
With `N/C(=N\OC(=O)c1ccc2c(c1)OCO2)c1ccc(Br)cc1`, the inhibition is 46%.
For `Cc1cccc(C)c1NC(=O)CNC(=O)c1ccc2c(c1)OCCO2`, the inhibition is -7.93%.
In the case of `COc1ccc(CCNC(=O)CCNS(=O)(=O)c2cc(Br)cnc2N)cc1OC`, the inhibition was -5.77%.
Then `CC(C)(C)NC(=O)Cn1c(SCC(=O)Nc2nccs2)nc2ccccc21`, with 1.04%.
As to `CC1COC2C(O1)N(S(C)(=O)=O)CCN2S(C)(=O)=O` (centres undefined), the inhibition was -1.6%.
Then `Cc1ccc(C(=O)Nc2nc(N)n(-c3ccccc3)n2)cc1`, with -27.7%; and `C=CCn1c(Cn2nnc3ccccc32)nnc1SCC(=O)N/N=C/c1cc(Br)cc(OC)c1O`, with 20.6%.
For `COc1ccc(-c2n[nH]c3c2CN(C(=O)c2ccc(F)cc2)CC3)cc1`, the inhibition is -10.3%.
With `Cc1cc(C(=O)N2CCC(C(=O)O)CC2)c(C(F)(F)F)o1`, the inhibition was -4.3%.
As for `CC(C)N1C(=O)N(c2ccccc2)C(C)(O)CC1(C)C` (centres undefined), the inhibition is -17.1%.
Turning to `O=[N+]([O-])c1ccc2oc(-c3cccc(O)c3)nc2c1`, the inhibition was 65.4% (active).
The result for `CC(C)CN(C(=O)COC(=O)c1ccc2ccccc2c1)c1c(N)n(Cc2ccccc2)c(=O)[nH]c1=O` reads -9.38%.
In the case of `CCOC(=O)c1sc(NC(=O)c2sc(C)nc2C)nc1C`, the inhibition was 15.3%.
Then `COc1ccc(CCC(C)N2CCc3ccccc3C2)cc1` (centres undefined), with -16.3%.
The result for `Cc1ccnc(NC(=O)c2ccoc2C)c1` reads 88.3% (active).
The result for `Cc1ccc(C(=O)NNC(=O)c2ccc3c(c2)OCCO3)cc1` reads 16.5%; that for `Cc1cnc(C(=O)OCC(=O)N2CCc3ccccc32)cn1`, 0.963%.
As for `C/C(=N\NC(=O)CNc1cccc2ccccc12)c1ccc(Br)s1`, the inhibition is 77.3% (active).
Then `COc1c(Cl)cc(C(=O)Nc2ccc(Cl)cn2)cc1Cl`, with 23.4%; and `COc1ccc(C2=NN(c3nc4ccccc4s3)C(=O)C2)cc1`, with 2.49%.
For `COc1ccc(OC)c(-c2csc(-c3cccs3)n2)c1`, the inhibition was -21.1%.
As for `Cc1ccc(C)c(Cn2cnc3c(oc4ccccc43)c2=O)c1`, the inhibition was 9.24%.
On to `COc1ccc(-c2csc(NC(=O)COC(=O)Cc3ccc(Cl)cc3Cl)n2)cc1`, for which the inhibition was 20.8%.
Consider `Cc1ccc(S(=O)(=O)/N=C(\CN2CCOCC2)N2CCOCC2)cc1`, for which the inhibition is 12.4%.
The result for `CCc1ccc(C(=O)COC(=O)c2ccco2)cc1` reads 66.8% (active).
Then `COc1ccc(N=C(C)c2sc3ccccc3c2O)cc1`, with 82.8% (active); and `O=C(c1cccs1)N1CCC(c2nc3ccccc3s2)CC1`, with 5.91%.
The result for `CCn1cc(/C=C(\NC(=O)c2cc(OC)c(OC)c(OC)c2)C(=O)N2CCN(C)CC2)c2ccccc21` reads 0.634%.
For `Cc1ccc(S(=O)(=O)N2CCOCC2)cc1C(=O)OC1CCCCC1=O` (centres undefined), the inhibition is 7.83%.
Then `O=C(COC(=O)c1ccccn1)Nc1cccc2ccccc12`, with -9.05%; and `O=C(Nc1cccc([N+](=O)[O-])c1)c1ccc2c(c1)OCO2`, with 66.7% (active); and `COc1ccc2nc(NC(=O)NC3CCCCC3)sc2c1`, with 0.352%.
The result for `CCC1C(=O)c2ccccc2N(C)C1=O` (centres undefined) reads -9.28%; that for `CCOc1ccc(N2C(=O)CSC2=NC#N)cc1`, -18.7%.
`CCOc1ccc(-c2nnc(-c3ccco3)o2)cc1`: the inhibition is 85% (active).
Take `C/C(=N\NC(=O)CC(C)C)c1c(C(F)(F)F)[nH]n(-c2nc3ccccc3s2)c1=O`: the inhibition was 98% (active).
`Cc1ccc(C(=O)Nc2ccc3c(c2)OCCO3)cc1S(=O)(=O)N1CCOCC1`: the inhibition was 7.66%.
Then `Cc1nc2nc(CSc3nc4ccccc4s3)cc(=O)n2[nH]1`, with -34.9%; and `CCCC1NC(=O)NC(C)=C1C(=O)OCC` (centres undefined), with -6.49%; and `COC(=O)c1c(CCl)noc1C(=O)NC(C)C`, with 15.8%.
The result for `Cc1cc(N2CCOCC2)nc(-c2ccc(Br)cc2)n1` reads -6.76%; that for `COc1ccc2nc(NC(=O)[C@@H]3CCCN3C(=O)c3cccs3)sc2c1`, 4.51%.
With `O=C(c1ccc(NS(=O)(=O)c2ccc3[nH]c(=O)[nH]c3c2)cc1)N1CCCCC1`, the inhibition is -7.59%.
As to `Brc1ccc(-c2nnc(-c3ccccc3)o2)o1`, the inhibition is 67.5% (active).
Consider `COc1cccc(NC(=O)COC(=O)c2ccc3ccccc3n2)c1`, for which the inhibition was -3.74%.
The result for `CCN(CC)S(=O)(=O)c1ccc(N2CCOCC2)c(NC(=O)C2CSC3(C)CCC(=O)N23)c1` (centres undefined) reads 4.82%; that for `O=C(O)CC(c1ccccc1F)N1Cc2ccccc2C1=O` (centres undefined), -11.5%.
The result for `CC(=C/c1ccccc1)/C=N/NC(=O)c1cc(C)oc1C` reads 90.1% (active); that for `Cc1nc(NC(CC(C)C)C(=O)O)c2nc(C)oc2n1` (centres undefined), 7.07%.
Consider `Cc1cccc(-c2noc(CCC(=O)NC3CCCC3)n2)c1`, for which the inhibition is -13.6%.
Then `Cc1ccc(/C=C(\C#N)C(=O)Nc2cccc3ncccc23)o1`, with -57.2%; and `CS(=O)(=O)n1nc(-c2ccco2)nc1N`, with 12.1%; and `C/C(=N\NC(=O)CSc1nc2ccccc2c(=O)n1-c1ccccc1C)c1cccs1`, with 6.68%.
`COc1ccc2occ(C(=O)c3ccc(N=C(C)N(C)C)cc3)c2c1`: the inhibition is 62.1% (active).
Turning to `O=c1c(-c2ccccc2Cl)c[nH]n1-c1ccccc1`, the inhibition is 5.63%.
Turning to `C=CCN1CCN(C(=O)CCCc2ccccc2)CC1`, the inhibition was 0.31%.
On to `COc1ccc(S(=O)(=O)N2CCOCC2)cc1NC(=O)Cc1c(F)cccc1Cl`, for which the inhibition is 2.93%.
The result for `Clc1ccc(Nc2nc(-c3cccs3)cs2)nc1` reads 35.3%; that for `CCOC(=O)C1C(=O)NCC1c1ccccc1` (centres undefined), -10.2%.
Take `O=C(Nc1ccc2c(c1)OCCO2)C1CCCC1`: the inhibition was 15.1%.
With `Nc1cccc(CCc2nc3ccccc3[nH]2)c1`, the inhibition is -9.91%.
The result for `COC(=O)c1cccc(C(=O)N2CCC(CCC(=O)NCc3ccc(F)cc3)CC2)c1` reads 2.77%; that for `Cc1ccc(OCc2nc3ccccc3n2C)cc1`, 65.3% (active); that for `CC(C)NC(=S)Nc1cccc2cnccc12`, 5.39%.
The result for `Clc1ccc2nc(CSc3ccccc3)cn2c1` reads 72.1% (active); that for `O=C(NN=Cc1ccc(N2CCOCC2)cc1)c1cc2ccccc2cc1O`, -12.9%; that for `N/C(=N\OC(=O)c1ccc([N+](=O)[O-])cc1)c1ccccn1`, 93.3% (active).
Then `COc1ccccc1NC(=O)CCSc1nnc(-c2ccc(O)cc2)o1`, with -8.69%.
Regarding `c1ccc(CN=C2Nc3ccccc3CS2)nc1`, the inhibition is 52.5% (active).
The result for `O=C(Nc1ccccc1C(F)(F)F)c1cc(-c2ccc(O)cc2)on1` reads 1.85%; that for `CC(C)C(=O)NCC(c1cccs1)S(=O)(=O)c1ccc(F)cc1` (centres undefined), -1.5%.
Then `O=C1CSc2ccc(C(=O)NCc3ccccn3)cc2N1`, with 0.274%.
The result for `CC1CCC(CN2CCN=C2N(C)C)CC1` (centres undefined) reads -19.7%; that for `Oc1ccc(N=Nc2nccs2)c(O)c1`, 87.3% (active).
Take `COc1ccc(/C=C2\CCc3ccccc3C2=O)c(OC)c1OC`: the inhibition is -14.7%.
Turning to `O=C1CCC(=O)N(c2ccccc2)N1`, the inhibition is -18.9%.
`O=c1ccc2cc(S(=O)(=O)Nc3ccccc3F)ccc2o1`: the inhibition is 16.4%.
Then `c1ccc2sc(NN=C3CCCC3)nc2c1`, with 84.1% (active); and `CC(=O)c1c(C)[nH]c(C(=O)OCC(=O)NCCC(C)C)c1C`, with -9.8%; and `Cc1nc2ccccc2c(=O)n1-c1ccc(F)c(NC(=O)c2cccs2)c1`, with 1.23%.
